Measured values as given in PubChem BioAssay (NCATS).
Records with an inconclusive call do not appear. Activity calls are given as the source filed them. Calls come from the whole dose curve; as a rule, active = well fitted curve in the direction sought with a large enough effect; inconclusive = small, poorly fitted or top-dose-only effect, or another doubt; inactive = no such curve, though single readings can be large; an effect the other way counts as inactive or inconclusive.

Assays:
[1] = biological target: Arylsulfatase A (Homo sapiens) (UniProt P15289); experiment: qHTS screen for enhancers of Arylsulfatase A (ASA1): LOPAC Validation Assay (AID 720538); conditions: ASA enzyme activity, LOPAC qHTS enhancer assay; series mostly up to 57.5 µM
Chain of Arylsulfatase A (Homo sapiens) (P15289 whole entry, looked up): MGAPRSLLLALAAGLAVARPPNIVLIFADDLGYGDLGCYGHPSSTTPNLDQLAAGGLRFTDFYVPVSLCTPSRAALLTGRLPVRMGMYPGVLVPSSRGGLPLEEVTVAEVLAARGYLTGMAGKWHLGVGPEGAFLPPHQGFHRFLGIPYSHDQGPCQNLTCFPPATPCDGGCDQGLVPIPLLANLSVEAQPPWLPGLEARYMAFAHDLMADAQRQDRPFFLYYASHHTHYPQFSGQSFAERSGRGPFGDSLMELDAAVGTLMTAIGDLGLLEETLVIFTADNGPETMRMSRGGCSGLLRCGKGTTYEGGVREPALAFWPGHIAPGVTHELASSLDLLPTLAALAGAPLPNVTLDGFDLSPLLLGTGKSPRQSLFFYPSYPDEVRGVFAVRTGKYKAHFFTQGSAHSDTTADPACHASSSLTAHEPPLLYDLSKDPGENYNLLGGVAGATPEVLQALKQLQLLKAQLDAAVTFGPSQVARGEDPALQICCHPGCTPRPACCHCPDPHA
Method in brief: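 SV40-transformed skin fibroblasts from an MLD patient (ASA-I179S) were treated with compounds for 48h at 37 degree C, then lysed with 0.5mM pNCS final substrate for 14h at room temperature; NaOH stop, fluorescence read (Ex=525 nm; Em=598 nm).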

[2] = qHTS for compounds that reverse cellular toxicity of Amyloid beta (A-beta) peptide in yeast: LOPAC Validation Assay (AID 720559); conditions: yeast expressing A-beta; series mostly up to 46.1 µM
Method in brief: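 Yeast cells expressing toxic A-beta were combined with pinned compounds in growth medium and incubated 48 hr at 30 C. Growth was read as absorbance at 600 nm and normalized to DMSO and to an equimolar FeCl3/clioquinol positive control.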

[3] = qHTS for Activators of Parkin Expression: LOPAC Validation Assay (NLuc Reporter) (AID 720572); conditions: Parkin promoter NanoLuc reporter cells, luminescence; series mostly up to 46.1 µM
Method in brief: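 Compound effects on Parkin promoter activity were measured as NanoLuc luminescence after 24 h at 37 C. The neuronal reporter line also carried FLuc, which was read first. LOPAC compounds were tested at 7 concentrations, with normalization to DMSO (0%) and positive control (100%).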

[4] = qHTS for Activators of Parkin Expression: LOPAC Validation Assay (FLuc Reporter) (AID 720573); conditions: Cell line, PRKN promoter firefly luciferase reporter; series mostly up to 46.1 µM
Method in brief: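 Neuronal cell line stably carrying FLuc/NLuc coincidence reporter under Parkin promoter; cells plated 24 h, then compounds added in 7-point dose response for 24 h at 37 C. FLuc luminescence read; normalized to DMSO and positive control (100%).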

Measured: Potency

CCCCCCCCCCC/C=C\C(C)(C)/C=C\CCCC(=O)O
inactive: all assays above

CCC(=O)N1CCN(C(=O)c2ccccc2)CC1
inactive: all assays above

CN1Cc2sccc2C(c2ccc(O)c(O)c2)C1 (configuration not stated)
inactive: all assays above

O=C(OCCN1CCOCC1)C1(c2ccccc2)CCCCC1
inactive: all assays above

Cn1cc(C(F)(F)F)nc1-c1ccc(OCC(O)CNCCOc2ccc(O)c(C(N)=O)c2)cc1 (configuration not stated)
inactive: all assays above

CCCCCCCCCCCCCCC[C@H](O)[C@H](N)CO
inactive: all assays above

O=C(c1ccc2c(c1)OCCO2)N1CCCCC1
inactive: all assays above

NC/C=C\C(=O)O
inactive: all assays above

Cn1cc(C(=O)OCC2CCN(CCNS(C)(=O)=O)CC2)c2ccccc21
inactive: all assays above

O=C(O)/C=C/c1cnc[nH]1
inactive: all assays above

C=CCN1CCc2c(cc(O)c(O)c2Br)[C@@H](c2ccccc2)C1
inactive: all assays above

Cc1nc(N=Nc2ccc(S(=O)(=O)O)cc2S(=O)(=O)O)c(COP(=O)(O)O)c(C=O)c1O
inactive: all assays above

[N-]=[N+]=Nc1ccc(C(=O)CSC[C@H](NC(=O)CC[C@H](N)C(=O)O)C(=O)NCC(=O)O)cc1
inactive: all assays above
